Assay results: PubChem BioAssay (NCI)
This is part of a sample that, as a whole, favours compounds with a hit. Of some 83,000 tested, about 20% had one in any assay.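 Single-dose data. Exposure time 48 hours. Values below 10 considered active.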 The source made the active and inactive calls.

What follows are compounds tested on HL-60(TB) leukemia (assay: NCI-60 one-dose screen, 48 h (100 = growth as untreated, 0 = no growth, -100 = all killed)). Conditions: 10 µM unless noted.
For `O=c1[nH]cc(/C=N\Nc2ccccc2)c(=O)[nH]1`, the growth was 0.751% (active). `COc1cc2nc(N3CCCC3)nc(NCc3ccccc3)c2cc1OC` was tested, and the growth was -47.8% (active). In the case of `CC/C=C\CCC/C=C1/C(=O)C=C[C@@H]1C/C=C\CCCC(=O)O`, the growth is reported as 10.9% (inactive). For `CCC(=O)N1C/C(=C/c2ccc(OC)cc2)C(=O)/C(=C/c2ccc(OC)cc2)C1`, the growth was 25.1% (inactive). With `CCCCCC/C=C\CCCCCCCCOc1ccc(CCOP(=O)(O)OCC[N+](C)(C)C)cc1` the growth was -15.1% (active). `Nc1nc(-c2ccccc2)cs1` was tested, and the growth was 115% (inactive). With `O=c1cc(CP(=O)(O)O)c2cc(O)c(-c3ccccc3)cc2o1` the growth was 104% (inactive). For `CC1=C([Se]CC(OC(=O)CC[Se]c2ccccc2)C(=O)NC(C)(C)C)C(=O)c2ccccc2C1=O` (centres undefined), the growth was -43.2% (active). `CCCCCN1C=C/C(=C\C(=O)n2ccc3ccccc32)c2ccccc21` was tested, and the growth was 103% (inactive). For `CN1CCN(C2=C(Cl)C(=O)c3ccccc3C2=O)CC1`, the growth was 24.8% (inactive). `CC(C)(C)c1ccc(C(=O)Nc2sc3cc(O)ccc3c2C(N)=O)cc1` was tested, and the growth was 43.3% (inactive). With `O=C1C=C[C@H](O)[C@@]2(CO)O[C@@H]12` the growth was -24.4% (active). In the case of `Cc1cc(N(CCCNc2ccnc3cc(Cl)ccc23)Cc2ccccn2)nc(N2CCCC2)n1`, the growth is reported as 65.8% (inactive). In the case of `O=c1oc2ccc(Br)cc2c(=O)n1-c1ccc(Cl)cc1F`, the growth is reported as -32.8% (active). With `Cc1ccccc1-n1c(C)nc2cc(NC(=O)c3ccc(Cl)cc3)ccc2c1=O` the growth was 64.5% (inactive). For `O=C(OCc1nc2nc(Cl)nc(N3CCOCC3)c2[nH]1)n1ccnc1`, the growth was -30.1% (active). For `COc1cc(C(=O)/C=C/c2ccc(N3CCN(C)CC3)cc2)cc(OC)c1OC`, the growth was 98.2% (inactive). For `CCOc1ccc2c(c1)CC[C@@H]1[C@@H]2CC[C@]2(C)[C@@H](O)[C@@H](O)C[C@@H]12`, the growth was 97% (inactive). `CC(=O)c1cc(C(=O)c2ccc3c(c2)Sc2ccccc2N3)c2c(C)cc(C)cn12` was tested, and the growth was -12.6% (active). `CCCCCCCCCCCCCC` was tested, and the growth was 87% (inactive). In the case of `CCOC(=O)n1cc(C2=C(c3cn(C)c4ccccc34)COC2=O)c2ccccc21`, the growth is reported as -23.6% (active). `CNCc1cccc2c1OCCOCCOCCN(C)S(=O)(=O)c1ccc(cc1)-c1cnc(N)c(n1)C(=O)N2` was tested, and the growth was -37% (active). `CCCCCN(CCCCC)CCCNc1c2c(nc3ccc(Cl)cc13)CCCC2` was tested, and the growth was 48.8% (inactive). `COc1cc(OC)cc(-c2ccc(-c3ccc(C(=N)N)cn3)s2)c1` was tested, and the growth was -25.4% (active).
